Assay results taken from the supplement of paper PMC8047044.
Where a name gives a salt, the structure may show the parent alone.

Key:
[1] = test system: Neuro-2a; assay: neurite formation score, plate-normalized to DMSO control mean 5.04 (score (0-8 scale)); higher = more or longer neurites; settings: 1 µM
Procedure: (§1)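 Neuro-2a mouse neuroblastoma cells in PLL-coated 96-well plates were pre-treated for 1 h in DMEM(+) with each kinase inhibitor at 1 µM, then switched to serum-free DMEM(-) with inhibitor to induce neurite outgrowth and fixed about 2-3 h later. Three blinded observers scored neurite formation from 0 (no neurites) to 8 (long neurites on almost all cells).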

[2] = test system: Neuro-2a; assay: as above; settings: 0.1 µM
Procedure: as §1, with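 “at 0.1” for “at 1”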

Compound | neurite formation score [1] | neurite formation score [2]
COc1cc2c(Oc3ccc4[nH]c(C)cc4c3F)ncnc2cc1OCCCN1CCCC1 [Cediranib (AZD217)] | 3.91 | 4.71
CC(C)(C)c1nc2c3cc[nH]c(=O)c3c3cc(F)ccc3c2[nH]1 [Pyridone 6] | 3.69 | 5.25
COc1cc2ncnc(Nc3ccc(O)cc3)c2cc1OC | 5.02 | 4.25
Cn1sc(=O)n(Cc2ccccc2)c1=O | 2.96 | 4.25
NC(=O)Nc1sc(-c2ccc(F)cc2)cc1C(N)=O | 4.36 | 4.58
Cc1ccc(NC(=O)c2cccc(C(C)(C)C#N)c2)cc1Nc1ccc2ncn(C)c(=O)c2c1 | 5.24 | 4.88
N#CCNC(=O)c1ccc(-c2ccnc(Nc3ccc(N4CCOCC4)cc3)n2)cc1 [CYT387 sulfate salt] | 4.69 | 4.92
Cc1cc([C@@H](C)Nc2ccccc2C(=O)O)c2nc(N3CCOCC3)cc(=O)n2c1 | 4.57 | 4.54
CN(c1ccccc1CNc1nc(Nc2ccc3c(c2)CC(=O)N3)ncc1C(F)(F)F)S(C)(=O)=O | 4.29 | 3.58
COc1cc(Nc2ncc3c(n2)-c2ccc(Cl)cc2C(c2c(F)cccc2OC)=NC3)ccc1C(=O)O [MLN8237 (Alisertib)] | 4.36 | 4.58
c1cncc(CN2CCC(n3ncc4c(N5CCOCC5)nc(-c5ccc6[nH]ccc6c5)nc43)CC2)c1 | 1.54 | 0.751
CCc1ccc(/C=C2/SC(=S)NC2=O)cc1 | 5.57 | 5.04
CNC(=O)c1ccccc1Nc1cc(Nc2ccc(N3CCOCC3)cc2OC)ncc1C(F)(F)F | 5.02 | 5.58
